Assay outcomes as filed in PubChem BioAssay.
GALK inh: qHTS Assay for Inhibitors of Human Galactokinase (GALK): NCGC Sytravon Library Screen | AID 1347072, 2019 | P51570 | 44,000 tested, under 10 active | recombinant GALK, Kinase-Glo ATP luminescence, 1 h | Potency, µM (top dose mostly 57.5 µM), actives largely listed as inhibitors
Target sequence (P51570 whole entry, looked up): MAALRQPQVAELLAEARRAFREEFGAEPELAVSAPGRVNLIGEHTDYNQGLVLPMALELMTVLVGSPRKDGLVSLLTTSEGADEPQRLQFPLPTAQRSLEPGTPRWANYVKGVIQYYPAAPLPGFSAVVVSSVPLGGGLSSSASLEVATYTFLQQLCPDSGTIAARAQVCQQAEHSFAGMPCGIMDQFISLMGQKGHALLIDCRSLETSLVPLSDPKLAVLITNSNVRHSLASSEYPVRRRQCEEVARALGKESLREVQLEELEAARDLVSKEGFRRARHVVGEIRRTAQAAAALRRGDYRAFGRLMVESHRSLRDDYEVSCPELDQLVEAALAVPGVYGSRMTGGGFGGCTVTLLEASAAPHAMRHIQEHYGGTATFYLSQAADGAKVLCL
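Reactions with and without enzyme served as controls. GALK at 5 nM phosphorylates 100 uM galactose using 35 uM ATP (HEPES pH 8.0, Mg2+) for 1 h at RT, with luminescence read 10 min after adding Kinase-Glo Plus.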
PTAP-TSG101 blk: qHTS Validation Assay for Inhibitors of HIV-1 Budding by Blocking the Interaction of PTAP/TSG101: Sytravon Library Screen | Tumor susceptibility gene 101 protein (Homo sapiens), Q99816 | Fluorescence polarization, FITC-PTAP peptide/Tsg101, 20 min | Potency, µM (doses to about 115 µM), hits mostly inhibitors | 44,000 tested, under 10 active | AID 1347069, 2019
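Compounds pinned into 10 uM Tsg101 binding domain, then 50 nM FITC-PTAP peptide added in pH 7.5 HEPES buffer; FP read after 20 min, room temperature. Total S+P intensity flags fluorescent compounds; active cut-off <25 µM, efficacy <60%.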
PMP22 txn: Cell-based coincidence reporter assay to measure PMP22 gene transcription in S16 Pmp22-F2sN cells - Primary screen; S16 Pmp22-F2sN Schwann cells, FLuc/NLuc coincidence luminescence, 24 h; Potency, µM (highest dose often 57.5 µM), actives largely listed as inhibitors; actives 2% (n = 43,000); AID 1508649, 2021; active = clear falling dose curves in both reporters; inconclusive = both reporters move, but less clearly or upward; inactive = either reporter flat; the % is the NLuc reporter signal
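Reporter cells (S16 Pmp22-F2sN, 500–1,000 per well) exposed to compounds for 24 h, 37C, 5% CO2; lysis with FLuc read after 10 min, then Stop&Glo and NLuc read after 10 min.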
S16 viability: Cell viability qHTS assay in S16 Pmp22-F2sN cells; S16 Pmp22-F2sN Schwann cells (luciferase reporters placed in the Pmp22 gene) viability, CellTiter-Glo, 24 h; Potency, µM (top dose mostly 57.5 µM), most hits filed as cytotoxic; actives 0.48% (n = 43,000); AID 1508642, 2021; note: nearly all actives have a fitted effect of over 65% in size
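Luminescence from CellTiter-Glo, read by CCD camera after a 15 min room-temperature incubation, served as the viability signal. Reporter Schwann cells (S16 Pmp22-F2sN) had been treated with pin-transferred compounds for 24 h at 37C.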
pS6 MEF inh: Acumen qHTS Assay for Inhibitors of the mTORC1 Signaling Pathway in MEF (Tsc2-/-, p53-/-) Cells: Sytravon; actives 0.78% (n = 44,000); AID 493208, 2011; Potency, µM (highest dose often 38.3 µM), most hits filed as inhibitors; Tsc2-/- p53-/- MEF, phospho-rpS6 immunofluorescence/PI, 24 h; note: nearly all actives have a fitted effect of over 50% in size
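Tsc2-/-, p53-/- MEFs (empty-vector stable line) in DMEM + 10% FBS were treated with compounds 24 h at 37 degree Celsius, fixed, and immunostained for phospho-rpS6 (Alexa-488) with propidium iodide counterstain. Laser-scanning cytometry gave % positive cells, normalized against 7.5 nM rapamycin and DMSO.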
NLuc saturating: Biochemical NLuc saturation counterscreen for small molecule modulators of PMP22 gene expression - Nano-Glo assay. shares compounds with PMP22 txn. AID 1508638, 2021. Potency, µM (top dose mostly 57.5 µM), actives largely listed as inhibitors. Secreted NLuc enzyme (filtered S16 cell medium), Nano-Glo luminescence. actives 4% (n = 690)
NLuc Km counter: Biochemical coelenterazine-based NLuc counterscreen for small molecule modulators of PMP22 gene expression - Km assay | shares compounds with PMP22 txn | secreted NLuc enzyme, coelenterazine luminescence, Km conditions | Potency, µM (doses to about 57.5 µM), most hits filed as inhibitors | actives 5% (n = 690) | AID 1508639, 2021
FLuc counter: Biochemical FLuc counterscreen for small molecule modulators of PMP22 gene expression; shares compounds with PMP22 txn; purified P. pyralis FLuc, luminescence, 10 min; Potency, µM (titrated, usually from 57.5 µM), usual class: inhibitors; 690 tested, under 10 active
S16 F2sN tox cnf: Cell viability qHTS assay in S16 Pmp22-F2sN cells - Confirmatory screen; AID 1508641, 2021; shares compounds with PMP22 txn; actives 7% (n = 690); Potency, µM (titrated, usually from 57.5 µM), actives largely listed as cytotoxic; S16 Schwann cells viability, CellTiter-Glo ATP luminescence, 24 h
PMP22 txn cnf: Cell-based coincidence reporter assay to measure PMP22 gene transcription in S16 Pmp22-F2sN cells - Confirmatory screen; actives 22% (n = 690); shares compounds with PMP22 txn; S16 Schwann cells Pmp22-F2sN, dual luciferase, 24 h; Potency, µM (doses to about 57.5 µM), usual class: inhibitors; active = clear falling dose curves in both reporters; inconclusive = both reporters move, but less clearly or upward; inactive = either reporter flat; the % is the FLuc reporter signal
PMP22 prot conf: Cell-based HiBiT reporter assay to measure PMP22 protein expression in S16 Pmp22-HiBiT cells - Confirmatory screen | 95 tested, under 10 active | shares compounds with PMP22 txn | Potency, µM (doses to about 27.9 µM), usual class: inhibitors | S16 Schwann cells Pmp22-HiBiT, luminescence, 48 h
Target sequence (P25094 whole entry, looked up): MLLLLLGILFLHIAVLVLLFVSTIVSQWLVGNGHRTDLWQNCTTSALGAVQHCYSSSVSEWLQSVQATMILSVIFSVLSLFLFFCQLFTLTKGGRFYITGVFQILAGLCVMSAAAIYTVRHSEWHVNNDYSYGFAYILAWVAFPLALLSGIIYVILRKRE
Numbers stand for hits. Shown are actives, neighbours in structure and some others; about 2.8% of the full set was active somewhere. Unless noted, calls come from the whole dose curve; as a rule, active = well fitted curve in the direction sought with a large enough effect; inconclusive = small, poorly fitted or top-dose-only effect, or another doubt; inactive = no such curve, though single readings can be large; an effect the other way counts as inactive or inconclusive.

How did CCOC(=O)c1ccc(NC(=O)Cn2cc(C(=O)c3ccc(CC)cc3)c(=O)c3ccc(C)nc32)cc1 do in these assays?
GALK inh: inactive; PTAP-TSG101 blk: inactive; PMP22 txn: inconclusive; S16 viability: inactive; pS6 MEF inh: inactive

How did CC(C)(C)c1ccc(S(=O)(=O)c2cnc(SCC(=O)Nc3ccc(F)c(Cl)c3)[nH]c2=O)cc1 do in these assays?
GALK inh: 20µM; PTAP-TSG101 blk: inactive; PMP22 txn: inconclusive; S16 viability: inactive; pS6 MEF inh: inactive

Results for O=C(Nc1ccc2oc(-c3ccc4ccccc4c3)nc2c1)c1cc(Br)ccc1Cl ?
GALK inh: inconclusive; PTAP-TSG101 blk: inactive; PMP22 txn: inconclusive; S16 viability: inactive; pS6 MEF inh: 16.5µM

What do the screens show for `Cc1oc(-c2ccc(Cl)cc2)nc1CN1CCCC(C(=O)NCc2ccccc2)C1` (configuration not stated)?
GALK inh: inactive; PTAP-TSG101 blk: inactive; PMP22 txn: 18µM; S16 viability: inactive; pS6 MEF inh: inactive; NLuc saturating: inconclusive; NLuc Km counter: inconclusive; FLuc counter: inactive; S16 F2sN tox cnf: inactive; PMP22 txn cnf: inconclusive

Results for O=C(c1ccc2c(c1)N(Cc1cccc(Cl)c1)C(=O)c1ccccc1S2=O)N1CCN(c2cccc(C(F)(F)F)c2)CC1 (configuration not stated) ?
GALK inh: inactive; PTAP-TSG101 blk: inactive; PMP22 txn: 11µM; S16 viability: inconclusive; pS6 MEF inh: inactive

Results for COc1ccc(OCC(O)Cn2c(=N)n(CCN3CCCCC3)c3ccccc32)cc1 (configuration not stated) ?
GALK inh: inconclusive; PTAP-TSG101 blk: inactive; PMP22 txn: inconclusive; S16 viability: inconclusive

What do the screens show for `CCOc1cc(C2CC(=O)Nc3cc4c(cc32)OCCO4)ccc1O` (configuration not stated)?
GALK inh: inactive; PTAP-TSG101 blk: inactive; PMP22 txn: inactive; S16 viability: inconclusive; pS6 MEF inh: inactive

How did Cc1cccc(N2CCN(C(=O)C3CCCN(S(=O)(=O)c4ccc5c(c4)oc(=O)n5C)C3)CC2)c1C (configuration not stated) do in these assays?
GALK inh: inactive; PTAP-TSG101 blk: inactive; PMP22 txn: 11µM; S16 viability: inactive; pS6 MEF inh: inactive; NLuc saturating: inactive; NLuc Km counter: inactive; FLuc counter: inactive; S16 F2sN tox cnf: inactive; PMP22 txn cnf: inconclusive; PMP22 prot conf: inconclusive

How did CC(=O)Nc1ccc(-c2nnc3n(CC(C)C)c(=O)c4ccccc4n23)cc1 do in these assays?
GALK inh: inactive; PTAP-TSG101 blk: inactive; PMP22 txn: inconclusive; S16 viability: inactive; pS6 MEF inh: inactive; NLuc saturating: inconclusive; NLuc Km counter: inactive; FLuc counter: inactive; S16 F2sN tox cnf: inactive; PMP22 txn cnf: inactive

Results for COc1ccc(-c2nc(CN3CCC(C(=O)NCCCN4CCN(c5ccccc5F)CC4)CC3)c(C)o2)cc1OC ?
GALK inh: inactive; PTAP-TSG101 blk: inactive; PMP22 txn: inconclusive; S16 viability: inconclusive; pS6 MEF inh: 14.7µM

How did CCOc1ccccc1CNC(=O)CCCN1C(=O)CCn2nc(-c3cccn3C)cc21 do in these assays?
GALK inh: inactive; PTAP-TSG101 blk: inactive; PMP22 txn: inactive; S16 viability: inactive; pS6 MEF inh: inactive

Results for COC(=O)C(Cc1c[nH]c2ccccc12)NC(=O)COc1ccc(Cl)cc1Cl (configuration not stated) ?
GALK inh: inactive; PTAP-TSG101 blk: inactive; PMP22 txn: inactive; S16 viability: inactive; pS6 MEF inh: inactive

What do the screens show for `Cc1ccc(NC(=O)Cn2c(=O)n(Cc3ccc4c(c3)OCO4)c(=O)c3ccc(C(=O)NC4CCCCC4)cc32)c(C)c1`?
GALK inh: inactive; PTAP-TSG101 blk: inactive; PMP22 txn: 8.4µM; S16 viability: inactive; pS6 MEF inh: inactive; NLuc saturating: inactive; NLuc Km counter: inactive; FLuc counter: inactive; S16 F2sN tox cnf: inactive; PMP22 txn cnf: inconclusive

How did COc1cc(C2CC(=O)Nc3cc4c(cc32)OCCO4)cc(Br)c1OC (configuration not stated) do in these assays?
GALK inh: inactive; PTAP-TSG101 blk: inactive; PMP22 txn: 0.67µM; S16 viability: inconclusive; pS6 MEF inh: inconclusive; NLuc saturating: inactive; NLuc Km counter: inactive; FLuc counter: inactive; S16 F2sN tox cnf: inactive; PMP22 txn cnf: inconclusive
